Sampled rows, rich in hits. Any-hit rate of the full collection: about 2.6%.
GLP-1R inv ag: acts as inverse agonist at human GLP-1 receptor; P43220; HEK293 GLP-1R CRE-luciferase, luminescence, 24 h; GLP-1R form is constitutively active; Potency, µM (top dose mostly 38.3 µM), usual class: inhibitors; actives 1.6% (n = 410,000); AID 624417; further: nearly all actives have a fitted effect of over 55% in size
Target sequence (P43220 whole entry, looked up): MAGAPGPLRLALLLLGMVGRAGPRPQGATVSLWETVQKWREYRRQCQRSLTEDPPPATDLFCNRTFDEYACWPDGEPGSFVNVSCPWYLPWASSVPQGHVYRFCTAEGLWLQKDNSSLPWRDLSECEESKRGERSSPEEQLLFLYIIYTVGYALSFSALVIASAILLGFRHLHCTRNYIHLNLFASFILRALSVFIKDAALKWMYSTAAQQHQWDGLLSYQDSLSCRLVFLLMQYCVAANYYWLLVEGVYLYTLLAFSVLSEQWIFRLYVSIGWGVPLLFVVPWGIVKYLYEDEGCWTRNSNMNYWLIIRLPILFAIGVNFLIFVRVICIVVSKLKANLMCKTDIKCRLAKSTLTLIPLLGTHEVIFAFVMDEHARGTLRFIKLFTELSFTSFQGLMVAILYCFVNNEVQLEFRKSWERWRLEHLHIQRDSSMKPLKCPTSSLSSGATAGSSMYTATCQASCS
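Stable HEK293 clone (constitutively active GLP-1R + cAMP-response luciferase); 200 cells/uL plated, 12 h pre-culture, compound 24 hr, 37 deg C/5% CO2; detection reagent 12 min RT; luminescence.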
BRCA1 expr act: BRCA1 expression activation; MCF7-BRCA1-FFLuc reporter, luminescence, 48 h; response scale: scaled: vehicle 0%, 10 µM genistein 100%; Potency, µM (series often up to 46.1 µM), usual class: activators; actives 1.1% (n = 380,000); further: nearly all actives have a fitted effect of over 80% in size
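Luminescence from a BRCA1-driven firefly luciferase in MCF7 cells was read after 48 h compound exposure at 37 C. Data normalized against DMSO and a 10microM genistein activation control, then curve-fitted across the titration.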
GLP1R cytotox: cytotoxic in the GLP-1 receptor inverse agonist counter-screen. HEK293 cAMP-luciferase reporter cells, luminescence, 24 h. Potency, µM (titrated, usually from 38.3 µM), hits mostly inhibitors. actives 0.13% (n = 410,000). AID 624418;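 further: loss of luciferase light is scored as toxicity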
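1536-well qHTS counterscreen of the MLSMR; 200 cells/uL, 12 h pre-incubation, 23 nL cpd, 24 h at 37 deg C 5% CO2, luciferase detection reagent, 12 min RT, luminescence. Inhibition = undesired.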
GLP-1R agonist: agonists of human GLP-1 receptor; P43220; HEK293 GLP-1R CRE-luciferase, luminescence, 4-6 h; cells express a hypersensitive GLP-1R form; Potency, µM (top dose mostly 45.6 µM), actives largely listed as activators; actives 0.007% (n = 380,000); AID 624172
Each line names hits and unclear results; the compound was inactive in the other large screens. The call rests on the fitted dose curve; in most records, active means well fitted curve in the direction sought with a large enough effect; inconclusive means small, poorly fitted or top-dose-only effect, or another doubt; inactive means no such curve, though single readings can be large; an effect the other way counts as inactive or inconclusive.

NC(=O)CSc1ncc2c(n1)-c1ccccc1N(Cc1ccc(F)cc1)S2(=O)=O	none (no result: BRCA1 expr act, GLP-1R agonist)
Cc1ccc(-c2ccc(CCC(=O)O)n2-c2cccc(O)c2)cc1	none
O=C(C[n+]1ccccc1Cl)c1ccc(I)cc1	none (no result: GLP-1R inv ag, GLP1R cytotox, GLP-1R agonist)
C(=N\Nc1nc2ccccc2[nH]1)/c1cccs1	BRCA1 expr act 10µM
O=C(Nc1ccc2c(c1)Cc1cc([N+](=O)[O-])ccc1-2)C(F)(F)F	BRCA1 expr act 4µM
COc1cc(C(=O)Oc2ccccc2/C=N/NC(=O)c2ccc(Cl)cc2Cl)cc(OC)c1OC	GLP-1R inv ag 2.24µM
COc1ccc(Br)cc1/C=C/C(=O)c1ccc(NC(C)=O)cc1	GLP-1R inv ag 5µM
C1=C(CCNc2ncnc3nc[nH]c23)CCCC1	BRCA1 expr act 6.31µM, GLP1R cytotox inconclusive
CCN(c1ccccc1)S(=O)(=O)c1cc(C(=O)Nc2ccc(F)c(F)c2)ccc1F	GLP-1R inv ag 1.41µM, GLP1R cytotox inconclusive
Cc1ccc(C(=O)c2c3ccc([N+](=O)[O-])cc3[n+]([O-])n2CCCN)cc1	none
Cc1cc(C)c(C#N)c(SCC2COc3ccccc3O2)n1 (stereo not drawn)	GLP-1R inv ag inconclusive
CN(C)CCCn1c(SCC(=O)Nc2nc(-c3cccc(Br)c3)cs2)nc2ccccc2c1=O	GLP-1R inv ag 11µM, GLP1R cytotox inconclusive
O=[N+]([O-])c1ccc(COn2nnc3ccccc32)cc1	none
N#Cc1cc2c(nc1SCC1COc3ccccc3O1)CCC2 (stereo not drawn)	GLP-1R inv ag inconclusive, BRCA1 expr act 8.9µM
CN1CCCC(CC2Oc3ccccc3Sc3ccccc32)C1 (stereo not drawn)	GLP-1R inv ag 5.62µM, GLP1R cytotox inconclusive
CCSc1nnc(Nc2ccccc2)s1	BRCA1 expr act 11.2µM
Cc1onc(-c2ccccc2)c1CNC(=O)Nc1cccc(Cl)c1	GLP-1R inv ag 8.91µM
CCN(CC)CCCNC(=O)c1cc(-c2ccc(Cl)c(Cl)c2)on1	GLP-1R inv ag 5.6µM, GLP1R cytotox inconclusive
CCC(C(=O)Nc1ccc(C(=O)OC)cc1)n1nc(-c2ccc(C)c(C)c2)ccc1=O (stereo not drawn)	none (no result: BRCA1 expr act, GLP-1R agonist)
CCc1ccc(-n2nc(C)c3c(C(=O)Nc4cc(OC)cc(OC)c4)cc(C)nc32)cc1	GLP-1R inv ag 5µM (no result: BRCA1 expr act, GLP-1R agonist)
CCOC(=O)C1(Cc2ccccc2)CCCN(C(=O)COc2ccccc2OC)C1 (stereo not drawn)	GLP-1R inv ag inconclusive, BRCA1 expr act 10µM
COc1ccc(-c2nc(C)c(CCNC(=O)c3ccco3)s2)cc1	BRCA1 expr act inconclusive
O=S(=O)(c1ccc(F)cc1)N1CCC(n2c(C(F)(F)F)nc3cccnc32)CC1	none (no result: BRCA1 expr act, GLP-1R agonist)
Cc1cc(Cl)ccc1OCC(=O)N(Cc1ccco1)Cc1ccccc1F	GLP-1R inv ag 11µM (no result: BRCA1 expr act, GLP-1R agonist)
Cc1ccsc1/C=N/Nc1nc2ccccc2[nH]1	GLP-1R inv ag inconclusive, BRCA1 expr act inconclusive, GLP1R cytotox inconclusive
COc1cc(SC)ccc1C(=O)Nc1ccc(C)cc1	GLP-1R inv ag inconclusive
CC(=NNC(=S)N1CC2CCC(CC2)C1)c1cnccn1	GLP-1R inv ag inconclusive, BRCA1 expr act inconclusive
C=C1C[C@@H]2[C@H]3CCC4=CC(=O)C=C[C@]4(C)[C@@]3(F)[C@@H](O)C[C@]2(C)[C@]1(O)C(=O)COC(C)=O	none (no result: GLP-1R inv ag, BRCA1 expr act, GLP1R cytotox)
O=C(NCc1ccccn1)Nc1cccc(Cl)c1	BRCA1 expr act 12.6µM
CCCCC(=O)N(C)c1c(C)nc2ccc(C(=O)Nc3cccc(NS(C)(=O)=O)c3)cn12	none
COc1ccc(NC(=O)c2cc(C)nc3c2c(C)nn3-c2cccc(Cl)c2C)c(OC)c1	none (no result: BRCA1 expr act, GLP-1R agonist)
CC1=C(C(=O)NCc2ccc(C)cc2)C2(CCCCC2)OC1=O	none (no result: BRCA1 expr act, GLP-1R agonist)
COc1ccc(OCC(=O)Nc2nnc3n2CCS3)cc1	none
CCOC(=O)N1CCc2c(sc3c2c(=O)n(Cc2ccccc2)c(=O)n3Cc2cc(C)ccc2C)C1	none (no result: BRCA1 expr act, GLP-1R agonist)
C=C1C=C(C(F)F)n2ncc(C(=O)NCCc3ccc(Cl)cc3)c2N1	none (no result: GLP-1R inv ag, GLP1R cytotox, GLP-1R agonist)
COc1cccc(N2CCN(S(=O)(=O)c3cn(C)c(C)n3)CC2)c1	none
Cc1cc(NC(=O)CSc2nc3c(sc4ccccc43)c(=O)n2CCc2ccccc2)n[nH]1	none
COc1cccc(-c2csc(N3CCN(C(=S)Nc4cccc(Cl)c4)CC3)n2)c1	GLP-1R inv ag 10µM
Fc1cccc(Cn2cc(C(=S)N3CCCCC3)c3ccccc32)c1	GLP-1R inv ag 7.94µM
N#Cc1ccc(OCC(=O)Nc2ccc3[nH]c(=O)[nH]c3c2)cc1	none

Screens deposited in PubChem BioAssay by National Center for Advancing Translational Sciences (NCATS).
